Our source for the Potency and outcome values is PubChem BioAssay (Tox21).

The target in experiment [1] is Aryl hydrocarbon receptor (Homo sapiens) (UniProt P35869). Kind of experiment: qHTS assay to identify small molecule that activate the aryl hydrocarbon receptor (AhR) signaling pathway (AID 743085). Also: nearly all actives have a fitted effect of over 15% in size. Also: potency is read from the fitted curve at half-maximal effect.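 As to activation: HG2L7.5c1 human HepG2 liver cells with stably integrated DRE-driven firefly reporter; series mostly up to about 70 µM.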 An outline of the steps:
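Stably transfected human liver carcinoma cells (HG2L7.5c1; 20 DRE-firefly luciferase) were incubated 5 h, dosed, and kept 24 h at 37C. Agonism was scored from increased luciferase luminescence.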
(In general: In qHTS, concentration-response curves come from the screen itself.)

Experiment [2] in a line: qHTS assay to identify small molecule that activate the aryl hydrocarbon receptor (AhR) signaling pathway - cell viability counter screen (AID 743086).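 Also: HepG2 liver cells carrying the AhR DRE luciferase reporter; series mostly up to about 70 µM; nearly all actives have a fitted effect of over 45% in size.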 An outline of the steps:
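HepG2-AhR-luc (HG2L7.5c1) cells, 4000/well, treated 24 h at 37 C with compound; viability measured as CellTiter-Fluor fluorescence after 30 min in the same wells as the luciferase read.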

Experiment [3] addresses Peroxisome proliferator-activated receptor gamma (Homo sapiens) (UniProt P37231). Briefly: qHTS assay to identify small molecule agonists of the peroxisome proliferator-activated receptor gamma (PPARg) signaling pathway (AID 743094; active = well fitted activation curve with a large enough effect in the signal ratio in the repeat runs, not every such curve was filed as active; the % refers to the signal ratio). An outline of the steps:
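Cells from the PPARg UAS-bla HEK293H line are plated and incubated 5 h at 37C. Compounds in DMSO are pinned in and left 17 h at 37C. LiveBLAzer B/G substrate is then added for 1 h at room temperature before fluorescence is measured.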

The nature of experiment [4]: qHTS assay to identify small molecule antagonists of the peroxisome proliferator-activated receptor gamma (PPARg) signaling pathway - cell viability counter screen (AID 743194). Also: nearly all actives have a fitted effect of over 55% in size. Conditions: Potency: co-treated with 50 nM rosiglitazone. In outline:
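Cytotoxicity counter screen in PPARg-bla HEK293H cells, same wells as reporter assay. Compounds plus 50 nM rosiglitazone (final) for 17 h at 37 C, then viability read by CellTiter-Glo luminescence.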

The nature of experiment [5]: qHTS assay for small molecule agonists of the antioxidant response element (ARE) signaling pathway (AID 743202; active = well fitted activation curve with a large enough effect in the signal ratio in the repeat runs, not every such curve was filed as active; the % refers to the signal ratio; also: potency is read from the fitted curve at half-maximal effect). In outline:
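HepG2 ARE-bla reporter line, 2,000 cells/well; 5 h preincubation 37 C/5% CO2; compound (DMSO) 16 h 37 C; B/G FRET substrate 2 h RT; fluorescence intensity.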

Experiment [6] in a line: qHTS assay for small molecule agonists of the antioxidant response element (ARE) signaling pathway - cell viability counter screen (AID 743203; calls by dose curve; also: nearly all actives have a fitted effect of over 55% in size). In outline:
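Cytotoxicity was tested in parallel with the ARE reporter screen. ARE-bla HepG2 cells were exposed to compounds for 16 hrs, and viability was taken from CellTiter-Glo luminescence.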

A short description of experiment [7]: qHTS assay for small molecule activators of the heat shock response signaling pathway - cell viability counter screen (AID 743209). Also: nearly all actives have a fitted effect of over 50% in size. An outline of the steps:
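Cytotoxicity counter screen run in parallel with the HSE beta-lactamase reporter, using the same wells. HeLa HSE-bla cells received compound for 5 h at 37 C; ATP-based CellTiter-Glo luminescence was measured after 30 min at room temperature.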

Experiment [8] is described as follows: qHTS assay for small molecule activators of the heat shock response signaling pathway (AID 743210; active = well fitted activation curve with a large enough effect in the signal ratio in the repeat runs, with a control signal flat, not every such curve was filed as active; the % refers to the signal ratio; also: series mostly up to about 63 µM). An outline of the steps: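 Beta-lactamase reporter read-out: FRET substrate fluorescence after 2.5 h at RT, following 5 h compound treatment at 37 C of HeLa cells carrying HSE-driven bla reporter; quantitative HTS format.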
The nature of experiment [9]: qHTS assay to identify small molecule agonists of the peroxisome proliferator-activated receptor delta (PPARd) signaling pathway - cell viability counter screen (AID 743211). Also: nearly all actives have a fitted effect of over 55% in size. In outline: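 In the same wells used for beta-lactamase reporter measurement, cytotoxicity is scored by CellTiter-Glo. HEK293H PPARd-bla cells receive compound for 17 h at 37C following a 5 h settling period.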

Experiment [10] addresses Peroxisome proliferator-activated receptor delta (Homo sapiens) (UniProt Q03181). Briefly: qHTS assay to identify small molecule agonists of the peroxisome proliferator-activated receptor delta (PPARd) signaling pathway (AID 743212; calls by dose curve). An outline of the steps: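 Read-out: beta-lactamase FRET fluorescence after 2 h room-temperature incubation with LiveBLAzer B/G substrate. Cells were HEK293H carrying a UAS-bla reporter for PPARd, treated at 37 C with DMSO-dissolved compounds.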

Experiment [11] can be described thus: qHTS assay to identify small molecule antagonists of the peroxisome proliferator-activated receptor delta (PPARd) signaling pathway - cell viability counter screen (AID 743213). Also: nearly all actives have a fitted effect of over 50% in size. An outline of the steps: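 In this counter screen, HEK293H cells carrying a UAS-beta-lactamase reporter are co-treated with test compounds and 300 nM L165041 (final) for 17 h at 37 C; cell viability is quantified by CellTiter-Glo luminescence.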

A short description of experiment [12]: qHTS assay to identify small molecule agonists of the farnesoid-X-receptor (FXR) signaling pathway - cell viability counter screen (AID 743218). Also: nearly all actives have a fitted effect of over 45% in size. An outline of the steps: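 Cells were seeded, left 5 h at 37 C and 5% CO2, then dosed with compound in DMSO for 16 h. After the beta-lactamase FRET read, CellTiter-Glo was added and luminescence measured 30 min later.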

A short description of experiment [13]: qHTS assay to identify small molecule antagonists of the farnesoid-X-receptor (FXR) signaling pathway - cell viability counter screen (AID 743221; active = well fitted cell-killing curve with a large enough effect in the repeat runs, not every such curve was filed as active; also: nearly all actives have a fitted effect of over 50% in size). In outline:
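Here viability was scored by luminescence after CellTiter-Glo addition to wells already read for beta-lactamase. Prior treatment: compound plus CDCA (50 uM final), 16 h, 37 C, HEK 293T FXR-bla cells.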

Experiment [14] concerns the target Vitamin D3 receptor (Homo sapiens) (UniProt P11473). Kind of experiment: qHTS assay to identify small molecule agonists of the vitamin D receptor (VDR) signaling pathway (AID 743222; calls by dose curve). In outline:
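Cells carrying a VDR-driven beta-lactamase reporter are seeded at 2,000 per well and rested 4 h. Compounds in DMSO are added for 16 h at 37C, and FRET substrate fluorescence is measured after 2 h at room temperature.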

The target is the same in experiment [15]. Briefly: qHTS assay to identify small molecule antagonists of the vitamin D receptor (VDR) signaling pathway (AID 743223; active = well fitted inhibition curve with a large enough effect in the signal ratio in the repeat runs, not every such curve was filed as active; the % refers to the signal ratio). An outline of the steps:
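Inhibition of agonist-driven VDR signalling is scored in VDR-bla cells: 3 nM final 1alpha,25-dihydroxyvitamin D3 plus compound, 16 h at 37C, then beta-lactamase detection by FRET substrate fluorescence after 2 h.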

Experiment [16] in a line: qHTS assay to identify small molecule agonists of the vitamin D receptor (VDR) signaling pathway - cell viability counter screen (AID 743224). Also: series mostly up to about 63 µM; nearly all actives have a fitted effect of over 50% in size. In outline: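 Cells: VDR-bla, 2,000/well, settled 4 h. Treatment: compounds in DMSO, 16 h, 37C/5% CO2. Readout: CellTiter-Glo luminescence after 30 min RT.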
For experiment [17], the target named is Bile acid receptor (Homo sapiens) (UniProt Q96RI1). Kind of experiment: qHTS assay to identify small molecule antagonists of the farnesoid-X-receptor (FXR) signaling pathway (AID 743217; active = well fitted inhibition curve with a large enough effect in the signal ratio in the repeat runs, not every such curve was filed as active; the % refers to the signal ratio). An outline of the steps:
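Cells carrying a UAS-driven beta-lactamase reporter (GeneBLAzer FXR-UAS-bla HEK 293T) were plated and rested 5 h at 37 °C. Compounds in DMSO were added alongside chenodeoxycholic acid agonist at 50 uM final and left 16 h at 37 °C before FRET substrate readout.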

The target is the same in experiment [18]. Briefly: qHTS assay to identify small molecule agonists of the farnesoid-X-receptor (FXR) signaling pathway (AID 743220; active = well fitted activation curve with a large enough effect in the signal ratio in the repeat runs, not every such curve was filed as active; the % refers to the signal ratio). In outline:
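FXR-UAS-bla HEK 293T cells carrying a UAS-driven beta-lactamase reporter were plated for 5 h at 37C/5% CO2, then exposed to DMSO-dissolved Tox21 10K compounds for 16 h at 37C. A LiveBLAzer B/G FRET substrate was loaded for 2 h at room temperature before fluorescence reading.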

Experiment [19] concerns the target Peroxisome proliferator-activated receptor delta (Homo sapiens) (UniProt Q03181). Kind of experiment: qHTS assay to identify small molecule antagonists of the peroxisome proliferator-activated receptor delta (PPARd) signaling pathway (AID 743215; active = well fitted inhibition curve with a large enough effect in the signal ratio in the repeat runs, not every such curve was filed as active; the % refers to the signal ratio;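 also: cells stimulated with agonist L165041 at 300 nM final during compound exposure; series mostly up to about 62 µM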). An outline of the steps:
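Cells: HEK293H with a UAS-driven beta-lactamase reporter responsive to PPARd. Compounds were co-added with L165041 (300 nM, final) and incubated 17 h at 37 C before a 2 h room-temperature FRET substrate step and fluorescence reading.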

Records with an inconclusive call do not appear. Calls of active or inactive are those of the source. Unless noted, calls follow the shape of the dose curve; as a rule, active = well fitted curve in the direction sought with a large enough effect in the repeat runs; inconclusive = weak or mixed curves; inactive = no such curve, though single readings can be large; an effect the other way counts as inactive or inconclusive.

Chain of Bile acid receptor (Homo sapiens) (Q96RI1 whole entry, looked up): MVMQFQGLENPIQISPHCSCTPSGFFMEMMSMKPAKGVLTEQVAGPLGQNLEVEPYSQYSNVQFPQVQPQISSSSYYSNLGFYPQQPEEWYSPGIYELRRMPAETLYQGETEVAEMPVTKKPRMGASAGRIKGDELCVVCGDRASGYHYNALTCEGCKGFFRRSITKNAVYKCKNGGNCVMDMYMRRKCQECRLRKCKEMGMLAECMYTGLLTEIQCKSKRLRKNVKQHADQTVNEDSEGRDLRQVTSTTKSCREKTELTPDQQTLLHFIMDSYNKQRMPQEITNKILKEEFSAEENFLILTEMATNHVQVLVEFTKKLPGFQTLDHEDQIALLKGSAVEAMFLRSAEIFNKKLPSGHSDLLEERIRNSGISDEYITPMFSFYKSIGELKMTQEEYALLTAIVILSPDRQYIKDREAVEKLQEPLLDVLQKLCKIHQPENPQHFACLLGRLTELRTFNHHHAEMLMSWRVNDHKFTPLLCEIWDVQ
Chain of Vitamin D3 receptor (Homo sapiens) (P11473 whole entry, looked up): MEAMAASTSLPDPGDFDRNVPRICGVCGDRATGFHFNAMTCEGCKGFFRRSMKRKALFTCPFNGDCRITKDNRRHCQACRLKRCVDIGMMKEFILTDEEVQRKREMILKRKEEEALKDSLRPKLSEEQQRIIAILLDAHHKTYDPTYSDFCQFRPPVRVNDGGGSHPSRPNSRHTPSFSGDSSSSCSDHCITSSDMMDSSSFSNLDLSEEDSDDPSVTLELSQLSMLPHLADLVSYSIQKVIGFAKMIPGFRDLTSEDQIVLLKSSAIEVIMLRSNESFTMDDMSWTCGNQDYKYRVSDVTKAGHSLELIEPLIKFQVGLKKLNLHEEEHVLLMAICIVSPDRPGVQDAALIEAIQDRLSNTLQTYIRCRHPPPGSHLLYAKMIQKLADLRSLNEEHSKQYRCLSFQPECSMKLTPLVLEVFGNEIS
Chain of Peroxisome proliferator-activated receptor gamma (Homo sapiens) (P37231 whole entry, looked up): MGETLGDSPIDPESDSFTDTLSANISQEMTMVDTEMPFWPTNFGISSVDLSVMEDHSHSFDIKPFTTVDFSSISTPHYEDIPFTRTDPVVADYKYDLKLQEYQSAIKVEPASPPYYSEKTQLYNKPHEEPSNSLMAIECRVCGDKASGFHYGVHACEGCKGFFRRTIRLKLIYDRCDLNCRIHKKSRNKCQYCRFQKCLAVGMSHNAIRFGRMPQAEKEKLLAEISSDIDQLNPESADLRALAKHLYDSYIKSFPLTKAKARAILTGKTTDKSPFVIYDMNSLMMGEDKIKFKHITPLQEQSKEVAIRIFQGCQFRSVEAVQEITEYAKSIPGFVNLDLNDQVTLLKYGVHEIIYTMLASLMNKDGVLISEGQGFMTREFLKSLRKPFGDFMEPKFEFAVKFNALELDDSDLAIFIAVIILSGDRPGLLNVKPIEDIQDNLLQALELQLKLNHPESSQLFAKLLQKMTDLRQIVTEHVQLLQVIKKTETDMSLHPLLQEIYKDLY
Chain of Aryl hydrocarbon receptor (Homo sapiens) (P35869 whole entry, looked up): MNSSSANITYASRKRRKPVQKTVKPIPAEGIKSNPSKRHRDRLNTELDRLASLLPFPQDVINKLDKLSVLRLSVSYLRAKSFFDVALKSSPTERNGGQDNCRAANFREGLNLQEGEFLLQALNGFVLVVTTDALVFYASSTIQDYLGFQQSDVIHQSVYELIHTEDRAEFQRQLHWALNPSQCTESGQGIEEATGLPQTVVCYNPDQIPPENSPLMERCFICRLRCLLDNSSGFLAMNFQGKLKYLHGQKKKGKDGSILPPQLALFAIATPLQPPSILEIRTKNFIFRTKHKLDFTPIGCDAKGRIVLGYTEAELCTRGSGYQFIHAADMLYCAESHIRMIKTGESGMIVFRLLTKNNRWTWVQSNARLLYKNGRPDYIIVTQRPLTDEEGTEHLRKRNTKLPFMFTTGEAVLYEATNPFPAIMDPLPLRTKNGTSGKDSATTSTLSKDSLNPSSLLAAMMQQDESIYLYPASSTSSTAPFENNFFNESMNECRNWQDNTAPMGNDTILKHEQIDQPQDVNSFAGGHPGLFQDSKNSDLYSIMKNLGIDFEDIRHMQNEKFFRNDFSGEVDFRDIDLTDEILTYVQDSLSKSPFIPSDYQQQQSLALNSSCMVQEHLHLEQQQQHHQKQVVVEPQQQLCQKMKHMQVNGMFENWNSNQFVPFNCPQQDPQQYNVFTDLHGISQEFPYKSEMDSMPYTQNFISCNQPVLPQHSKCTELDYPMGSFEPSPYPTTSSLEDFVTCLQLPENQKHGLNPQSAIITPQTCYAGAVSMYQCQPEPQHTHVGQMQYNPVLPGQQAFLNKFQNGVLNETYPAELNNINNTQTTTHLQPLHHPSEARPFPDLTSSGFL
Chain of Peroxisome proliferator-activated receptor delta (Homo sapiens) (Q03181 whole entry, looked up): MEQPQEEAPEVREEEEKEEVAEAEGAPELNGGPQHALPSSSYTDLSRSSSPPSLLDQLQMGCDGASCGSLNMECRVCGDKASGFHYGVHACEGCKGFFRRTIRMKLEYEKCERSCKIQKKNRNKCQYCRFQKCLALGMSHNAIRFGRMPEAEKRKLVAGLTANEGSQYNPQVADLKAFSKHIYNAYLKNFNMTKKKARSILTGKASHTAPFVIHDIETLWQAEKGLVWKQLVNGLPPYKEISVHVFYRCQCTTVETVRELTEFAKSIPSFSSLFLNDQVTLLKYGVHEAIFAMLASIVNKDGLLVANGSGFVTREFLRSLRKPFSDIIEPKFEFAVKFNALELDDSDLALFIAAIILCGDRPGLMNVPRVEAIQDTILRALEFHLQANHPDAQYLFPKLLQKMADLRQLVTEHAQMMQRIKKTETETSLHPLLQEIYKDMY

Regarding `CCCC(C)(COC(N)=O)COC(N)=O`, the Potency entry in experiment [1], in experiment [2], in experiment [4], in experiment [5], in experiment [6] and in experiment [7] was “inactive” throughout. Moreover, the Potency result in experiment [8], in experiment [9], in [11], in experiment [12], in experiment [13] and in experiment [16] was “inactive” each time. For the same compound, the call in [3], in [10], in experiment [14] and in experiment [15] was inactive.
`CC(=O)CN(CC(C)=O)N=O`: the Potency result in experiment [1], in [2], in experiment [4], in experiment [5], in experiment [6] and in experiment [7] was “inactive” throughout. In addition, the Potency entry in [8], in experiment [9], in experiment [11], in experiment [12], in experiment [13] and in [16] was “inactive” throughout. The outcome in experiment [3] and in experiment [10] was inactive.
As for `O=C(Cl)OCc1ccccc1`, the Potency result in [1], in [2], in [4], in [5], in experiment [6] and in experiment [9] was “inactive” in each case. Also, the Potency entry in [11], in experiment [12], in experiment [13] and in [16] was “inactive” each time. The call in experiment [3] was inactive.
Regarding `NC(=O)CS(=O)C(c1ccccc1)c1ccccc1` (stereo unspecified), the Potency result in experiment [1], in [2], in experiment [4], in experiment [5], in [6] and in experiment [7] was “inactive” throughout. The Potency entry in experiment [8], in [9], in experiment [11], in experiment [12], in experiment [13] and in experiment [16] was “inactive” throughout. Moreover, in [3], the compound was called inactive.
Consider `CC(Cl)(Cl)Cl`, for which the Potency entry in experiment [1], in [2], in experiment [4], in experiment [5], in experiment [6] and in experiment [7] was “inactive” in each case. The Potency result in [8], in experiment [9], in [12], in [13] and in experiment [16] was “inactive” each time. The outcome in [3], in experiment [10], in [14] and in experiment [15] was inactive.
As to `O=C(O)C(Cl)Br` (stereo unspecified), the Potency result in experiment [1], in [2], in experiment [4], in [6], in experiment [8] and in experiment [9] was “inactive” each time. The Potency entry in [11], in [12], in [13] and in [16] was “inactive” in each case. Also, the compound was classed as inactive in experiment [3], in experiment [10], in experiment [17], in experiment [18] and in experiment [14]. Moreover, the Potency in experiment [5] is 4.91 µM (active).
On to `CC1N=C(N)OC1c1ccccc1` (stereo unspecified), for which the Potency result in [1], in experiment [2], in [4], in [5], in experiment [6] and in experiment [8] was “inactive” throughout. The Potency entry in experiment [9], in experiment [11], in experiment [19], in experiment [12] and in [13] was “inactive” throughout. In addition, the compound was called inactive in experiment [3], in experiment [10], in [18], in experiment [14] and in experiment [15].
Take `C=CC(=O)OCCN(C)C`: the Potency result in experiment [1], in [2], in experiment [4], in experiment [5], in experiment [6] and in experiment [7] was “inactive” throughout. In addition, the Potency result in experiment [8], in experiment [9], in experiment [11], in experiment [19], in experiment [12] and in experiment [13] was “inactive” each time. Besides, the Potency entry in experiment [16] is “inactive”. For the same compound, the outcome in [3], in [10] and in experiment [14] was inactive.
For the compound `O=C(O)C(Br)(Br)Br`, the Potency result in experiment [1], in experiment [2], in experiment [4], in experiment [6], in experiment [7] and in [8] was “inactive” throughout. In addition, the Potency result in experiment [9], in experiment [11], in experiment [12], in [13] and in experiment [16] was “inactive” throughout. Further, the compound was classed as inactive in experiment [3], in experiment [10], in [14] and in experiment [15]. The Potency in [5] was 5.44 µM (active).
For `Oc1ccc(Cc2ccc(O)cc2)cc1`, the Potency entry in experiment [1], in experiment [2], in experiment [4], in [6], in [7] and in experiment [9] was “inactive” in each case. Moreover, the Potency entry in [19], in [12] and in experiment [13] was “inactive” each time. Also, the compound was called inactive in experiment [3] and in experiment [10]. In addition, the Potency in [5] was 27.5 µM (active).
In the case of `C=CCN1CC[C@]23CCCC[C@H]2[C@H]1Cc1ccc(O)cc13`, the Potency result in [1], in experiment [2], in experiment [4], in experiment [5], in experiment [6] and in [8] was “inactive” in each case. In addition, the Potency entry in [9], in experiment [11], in experiment [12], in experiment [13] and in [16] was “inactive” throughout. For the same compound, the outcome in [3], in experiment [17], in experiment [18], in experiment [14] and in [15] was inactive.
As for `CCOC(=O)Nc1cccc(OC(=O)Nc2ccccc2)c1`, the Potency in experiment [1] is 54.5 µM (active). The Potency result in experiment [2], in experiment [4], in experiment [5], in [6], in [7] and in [8] was “inactive” in each case. Moreover, the Potency result in experiment [9], in experiment [11], in experiment [19], in [12] and in experiment [13] was “inactive” throughout. Also, the compound was called inactive in experiment [3], in experiment [10] and in experiment [15].
In the case of `CS(=O)(=O)Cl`, the Potency entry in experiment [1], in experiment [2], in experiment [4], in experiment [5], in experiment [6] and in [8] was “inactive” each time. In addition, the Potency entry in experiment [9], in [19], in [12], in experiment [13] and in experiment [16] was “inactive” in each case. Also, the compound was classed as inactive in experiment [3], in experiment [10], in experiment [14] and in experiment [15].
